Bioassay records from PubChem BioAssay.
JMJD2A Tudor = JMJD2A Tudor domain (human) inhibition; O75164; AlphaScreen JMJD2A-Tudor / H3K4me3 peptide binding; Potency, µM (doses to about 114 µM), inactives show top-dose activity change, negative = inhibition, actives largely listed as inhibitors; 4.4% of 390,000 active; note: % is set by controls: 0 for no effect and ±100 for the full control effect; nearly all actives have a fitted effect of over 50% in size
Sfp PPTase inh = Sfp phosphopantetheinyl transferase inhibition | Q9F4F7 | Biochemical Sfp PPTase activity, qHTS | Potency, µM, for the others: largest response in the series, negative = inhibition, most hits filed as inhibitors | 3.5% of 310,000 active | AID 1490;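 note: the enzyme is Sfp with the accession as filed and its product quenches rhodamine fluorescence; 0% = enzyme reaction without inhibitor and -100% = no enzyme wells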
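Buffer: 50 mM Hepes-Na pH 7.6, 10 mM MgCl2, 0.01% Nonidet P-40, 0.01% BSA. Enzyme 15 nM, pre-exposed to compound 15 min; substrates then added and fluorescence change tracked over 30 min.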
G9a block = inhibitors of human histone lysine methyltransferase G9a; G9a H3K9 monomethylation, AlphaScreen, 2 h; AID 504332; Q96KQ7; 8.8% of 350,000 active; Potency, µM (highest dose often 102 µM), without a hit: at the top dose activity, negative = inhibition, hits mostly inhibitors; note: % is set by controls: 0 for no effect and ±100 for the full control effect; nearly all actives have a fitted effect of over 75% in size
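Quantitative HTS format: methyltransferase activity on a biotin-tagged H3K9 peptide is measured by AlphaScreen, using a rabbit anti-monomethyl-H3K9 antibody with streptavidin donor and anti-IgG acceptor beads. Final levels are 20 nM enzyme, 500 nM peptide, 20 uM SAM; 2 h RT.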
L3MBTL1 block = L3MBTL1 (human) inhibition; AlphaScreen L3MBTL1–H3K9me1 peptide binding; Potency, µM (doses to about 57.1 µM), for inactives: at the highest dose activity, negative = inhibition, hits mostly inhibitors; 0.66% of 230,000 active; note: % is set by controls: 0 for no effect and ±100 for the full control effect; nearly all actives have a fitted effect of over 60% in size
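Displacement of a biotinylated histone H3(1-15) peptide monomethylated at Lys9 (75 nM) from L3MBTL1 (50 nM) was measured by AlphaScreen after a 30 min room-temperature compound incubation; cefsulodin titration served as intraplate control.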
HP1b binding inh = HP1-beta chromodomain-methylated histone interaction inhibition; P83916; AlphaScreen HP1-beta / biotin-H3K9me3 peptide binding; Potency, µM (highest dose often 114 µM), without a hit: top-dose activity change, negative = inhibition, hits mostly inhibitors; 0.56% of 390,000 active; AID 540317; note: nearly all actives have a fitted effect of over 70% in size
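AlphaScreen: HP1-beta (50 nM) preformed 30 min with biotin-H3(1-18)K9me3 peptide (50 nM) in PBS pH 7.4, 0.01% Tween-20. Compound added for 30 min at RT, then streptavidin donor/nickel chelate acceptor beads (10 ug/mL) for 30 min.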
BAZ2B block = blocks human BAZ2B. Q9UIF8. AlphaScreen BAZ2B-H3K14Ac peptide displacement. Potency, µM (series often up to 114 µM), for inactives: top-dose activity change, negative = inhibition, actives largely listed as inhibitors. 4.4% of 360,000 active; note: % is set by controls: 0 for no effect and ±100 for the full control effect; nearly all actives have a fitted effect of over 60% in size
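AlphaScreen displacement: compounds (up to 110uM) incubated 30 min at room temperature with a preformed 50 nM BAZ2B/50 nM biotinylated H3K14Ac peptide complex in PBS pH 7.4 with Tween-20. Donor and acceptor beads at 10 ug/mL final added, 20 min light-protected before reading.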
* hit, by the source's call; ? = inconclusive; . = no result shown; [ ] = dose if it differs, or a comment. This is a sample that favours compounds with a hit; in the whole collection about 12% have one here. Calls come from the whole dose curve; as a rule, active = well fitted curve in the direction sought with a large enough effect; inconclusive = small, poorly fitted or top-dose-only effect, or another doubt; inactive = no such curve, though single readings can be large; an effect the other way counts as inactive or inconclusive. Potency is the fitted concentration of half-maximal effect.

SMILES | JMJD2A Tudor | Sfp PPTase inh | G9a block | L3MBTL1 block | HP1b binding inh | BAZ2B block
CNc1oc(Cc2cccc3ccccc23)nc1C#N | -29% | 9% | ? | -8% | 1% | ?
CCOC(=O)C1=C(C)N=c2s/c(=C\c3ccc(OCC(=O)O)cc3)c(=O)n2C1c1ccccc1 (stereo unspecified) | -32% | -1% | 15%[12.7 µM] | 0% | 6% | ?
CCOC(=O)COc1cc(N2C(=O)CSCC2=O)c(Cl)cc1Cl | -15% | -4% | -26% | 1% | 15% | -28%
Cn1ccc(/C=N/N=C2/NC(=O)CS2)n1 | -1% | ? | 10µM* | . | 39% | -20%
Cc1ccc(S(=O)(=O)N2CC=C(C(=O)NCc3ccccc3)CC2)cc1 | -4% | -13% | 40µM* | -3% | 43% | 0%
COc1ccc(NS(=O)(=O)c2ccccc2C(=O)O)cc1 | -11% | . | . | . | . | .
COc1cc(NC(=S)NCCc2c[nH]c3ccccc23)c(OC)cc1Cl | ? | 23% | 45µM* | -23% | ? | ?
COc1cc(OC)c(C(=O)Nc2cccc(C(C)=O)c2)cc1OC | -18% | -8% | 10% | . | 20% | 4%
Cc1ccc(-c2c(C3C4C=CCCC4(C)C(=O)N3Cc3ccccc3)ccc3ccccc23)cc1 (stereo unspecified) | -35% | -5% | . | . | 6% | .
Oc1ccc(N2CCN(c3nnnn3-c3ccccc3)CC2)cc1 | -21% | 56µM* | 25µM* | -18% | ? | .
CN1CCN(CCOc2ccc(-c3ccccc3)cc2)CC1 | -35% | -25% | 50µM* | . | 10% | ?
Cc1ccc(S(=O)(=O)c2nnn3c2nc(N2CCN(c4ccc(F)cc4)CC2)c2cc(Cl)ccc23)cc1C | -6% | . | 8%[59 µM] | . | 25% | 1%
CN(C)c1ccc(NC(=O)CSCc2nc3c(nnn3Cc3ccc(F)cc3)c(=O)[nH]2)cc1 | 50µM* | 21% | ? | -95% | -25% | ?
CCN(CC)CCCNC(=O)c1cnc(SC)nc1-c1ccccc1 | -11% | . | -16%[59 µM] | . | -2% | -1%
N#C/C(=C(/O)CCl)c1nnc2n1CCCCC2 | 20µM* | -36% | -40% | . | 0% | 79µM*
O=C(c1ccc(Cl)cc1)c1oc2ccccc2c1CS(=O)c1ccc(Cl)cc1 (stereo unspecified) | -17% | 56µM* | -27%[59 µM] | 31% | -3% | 3%
CCN1CCN(c2ccc(S(=O)(=O)N3CCCCC3)cc2NC(=O)CC(C)c2ccccc2)CC1 (stereo unspecified) | -29% | . | 50µM* | -1% | -1% | -8%
COc1ccc(C2C(C(=O)c3ccco3)=C(O)C(=O)N2CCOCCO)cc1OC (stereo unspecified) | ? | -24% | ? | 3% | -3% | ?
COc1ccc(OC)c(C(=O)NC(CC(N)=O)c2ccc(N3CCN(c4ccccn4)CC3)c([N+](=O)[O-])c2)c1 (stereo unspecified) | -33% | 5% | 79µM* | -9% | 16% | ?
O=C(Nc1nnc(-c2ccc(F)cc2)s1)c1ccco1 | -24% | -1% | -13% | . | -7% | -12%
Cc1cccc(NC(=O)CSCc2nc3c(nnn3Cc3ccc(F)cc3)c(=O)[nH]2)c1C | -9% | -13% | -14%[12.7 µM] | 27% | 23% | ?
O=C(C1=C(O)C(=O)N(CC2CCCO2)C1c1cccnc1)c1ccco1 (stereo unspecified) | ? | 11% | 40µM* | 8% | 16% | ?
O=C(Nc1n[nH]c(=S)s1)c1ccco1 | 3.5µM* | 56µM* | 1.4µM* | -15% | ? | ?
NS(=O)(=O)c1ccc(NC(=O)c2ccc(S(=O)(=O)N3CCc4ccccc43)cc2)cc1 | -26% | 6% | 32µM* | . | 28% | -14%
Cc1ccc(NC(=O)Cn2ncc3c4ccccc4n(Cc4ccccc4)c3c2=O)cc1Cl | -5% | . | 7%[59 µM] | . | 28% | -8%
